Data from PubChem BioAssay (NCI).
The panel holds about 83,000 compounds, 20% with a hit somewhere; the sample as a whole holds those more often.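 A percent growth of 40 corresponds to 60% growth inhibition; 0 means no net growth; -100 means all cells died. Active threshold: below 10.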 Unmarked numbers belong to inactive results. The source made the active and inactive calls.

How the values were obtained:
Assay in all cases: NCI-60 one-dose screen, 48 h (100 = growth as untreated, 0 = no growth, -100 = all killed)
[1] = tested on: EKVX NSCLC; conditions: 10 µM unless noted
[2] = tested on: SN12C renal; conditions: 10 µM unless noted
[3] = tested on: UO-31 renal; conditions: 10 µM unless noted
[4] = tested on: TK-10 renal; conditions: 10 µM unless noted
[5] = tested on: ACHN renal; conditions: 10 µM unless noted
[6] = tested on: CAKI-1 renal; conditions: 10 µM
[7] = tested on: CCRF-CEM leukemia; conditions: 10 µM unless noted
[8] = tested on: MOLT-4 leukemia; conditions: 10 µM unless noted
[9] = tested on: SR leukemia; conditions: 10 µM unless noted
[10] = tested on: RPMI-8226 leukemia; conditions: 10 µM unless noted
[11] = tested on: OVCAR-8 ovarian; conditions: 10 µM unless noted
[12] = tested on: OVCAR-5 ovarian; conditions: 10 µM unless noted
[13] = tested on: OVCAR-4 ovarian; conditions: 10 µM unless noted
[14] = tested on: SK-OV-3 ovarian; conditions: 10 µM unless noted
[15] = tested on: IGROV1 ovarian; conditions: 10 µM unless noted
[16] = tested on: HS 578T breast; conditions: 10 µM unless noted
[17] = tested on: NCI/ADR-RES ovarian; conditions: 10 µM unless noted
[18] = tested on: A498 renal; conditions: 10 µM unless noted

Structure (SMILES)	growth [1]	growth [2]	growth [3]	growth [4]	growth [5]	growth [6]	growth [7]	growth [8]	growth [9]	growth [10]	growth [11]	growth [12]	growth [13]	growth [14]	growth [15]	growth [16]	growth [17]	growth [18] [%]
Cc1cn(-c2cc(NC(=O)c3cncc(C#Cc4cnc5ccc(O[C@@H]6CCOC6)nn45)c3)cc(C(F)(F)F)c2)cn1	-9.97% (active)	-8.41% (active)	-13.3% (active)	-19.2% (active)	-93.6% (active)	1.07% (active)	0.641% (active)	2.18% (active)	-35.6% (active)	-29.8% (active)	-49.7% (active)	0.672% (active)	-33.1% (active)	-22.3% (active)	-9.41% (active)	-25.1% (active)	40.4%	
C/C(Cc1ccc(Cl)cc1)=C(/c1ccccc1)c1ccc(OCCN)cc1	98.7%	103%	89.7%	100%	99.4%		110%			101%	101%	97.4%	101%	117%	98.3%	97.1%	94.8%	95.8
Cc1nc(-c2cc3ccccc3c(N3CCN(C)CC3)n2)cs1	96.3%	90%	67%	98.2%	94%	72.1%	103%	98%	102%	99.2%	98.8%	104%	102%	97.1%	97.3%	85.5%	94.3%	
COc1ccc(C2C(C#N)=C(N)Oc3c2sc2ccc(C)cc32)cc1 (stereo not drawn)	53.4%	34.9%	41.7%	81.4%	44.9%	32.1%	26.4%	45%	25.7%	36.5%	56%	51.4%	63%	41.2%	39.8%	3.28% (active)	23.6%	
CC(C)(C)CC(C)(C)n1nnnc1C(Nc1ccccc1)c1cc2cccc3ccc4cccc1c4c32 (stereo not drawn)	73.5%	78.4%	73.1%	94.6%	87.5%	55.8%	86.7%	73.2%	82.3%	82.2%	86.4%	85.3%	82.7%	87.1%	92.6%	90.3%	81.7%	
Cn1cc(-c2nn3cc(-c4cccnc4)nc3s2)c2ccccc21	43.8%	33.4%	32.2%	80.5%	48.1%		38%			30.4%	36.4%	36.6%	76.6%	50.7%	40.2%	31.3%	18.9%	36.6
COc1cc2c3c(n(CCCNC4CCCCC4)c(=O)c2cc1OC)-c1cc2c(cc1C3=O)OCO2	-65.3% (active)	-70.3% (active)	84.5%	-95% (active)	-6.15% (active)		-25.3% (active)			-46.5% (active)	-66.8% (active)	-86.4% (active)	93.2%		-30.9% (active)	90.5%	-22.9% (active)	86.2
Cc1ccccc1NC1CC(=O)N(c2ccc(Cl)cc2Cl)C1=O (stereo not drawn)	96.7%	103%	92.3%	99.3%	104%	89.9%	112%	117%	102%	102%	103%	107%			101%	99.6%	99.9%	
CC1CCc2c(sc3nc(SCC(=O)N/N=C/c4cccc(O)c4O)n(-c4ccccc4)c(=O)c23)C1 (stereo not drawn)	85.6%	84%	73.2%	116%	71.9%	76.3%	91.9%	85%	81%	89.1%	90.6%	93.6%	84.7%	107%	92.9%	95.8%	89.1%	
CCCCCCNC(=O)Oc1ccc(/C(=C(/C)c2ccccc2)c2ccc(OCCN(C)C)cc2)cc1	72.2%	63.6%	53.9%	83%	71.3%		67.9%	34.7%	-27.8% (active)	50.5%	73.6%	73%	73.6%	93.2%	66.3%	64.5%	71.2%	76.5
Cc1cc(=O)n2nc(-c3cn(C)c4ccc(Cl)cc34)sc2n1	89.5%	91.6%	87.1%	138%	89.8%	79%	88.3%	86.6%	93%	94.5%	96.8%	93.8%	93.7%	84.3%	83.7%	83.9%	93.2%	
